Unmarked numbers belong to inactive results.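 The calls were made as follows: active = falling viability signal whose fitted half-maximal concentration is at most twice the highest tested dose; inconclusive = flat fit with a moderate drop, or a poor curve fit; inactive = the rest.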

This assay in a line: HepG2 viability loss by ATP level – cell-based, CellTiter-Glo luminescence, dry powder, cytotoxicity control, dose response (AID 743482). The conditions noted are these: 72 h; series mostly up to 26 µM; activity change, negative = cytotoxicity: at the top concentration. (In ATP-based viability assays light output follows the ATP content of the culture.)
With `C[C@@H]1CN([C@H](C)CO)C(=O)c2cc(NC(=O)C3CCCCC3)ccc2O[C@@H](C)CCCCO[C@H]1CN(C)C(=O)Nc1cccc2ccccc12`, the “activity change, negative = cytotoxicity” value was -23.2%. For `C[C@@H]1CCCCO[C@H](CN(C)C(=O)Nc2cccc3ccccc23)[C@H](C)CN([C@@H](C)CO)C(=O)c2cc(NC(=O)C3CCCCC3)ccc2O1`, the “activity change, negative = cytotoxicity” value was 10.5%. `C[C@H](CO)N1C[C@H](C)[C@H](CN(C)C(=O)Nc2ccccc2)OCCCC[C@H](C)Oc2ccc(NC(=O)C3CCCCC3)cc2C1=O`: the “activity change, negative = cytotoxicity” value is 4.6%. With `C[C@@H]1CN([C@@H](C)CO)C(=O)c2cc(NC(=O)C3CCCCC3)ccc2O[C@@H](C)CCCCO[C@@H]1CN(C)C(=O)Nc1cccc2ccccc12`, the “activity change, negative = cytotoxicity” value was -1.51%.

For `C[C@H](CO)N1C[C@H](C)[C@H](CN(C)C(=O)Nc2cccc3ccccc23)OCCCC[C@H](C)Oc2ccc(NC(=O)CCC(F)(F)F)cc2C1=O`, the “activity change, negative = cytotoxicity” value was 20.8%.

Regarding `C[C@@H]1CCCCO[C@H](CN(C)C(=O)Nc2cccc3ccccc23)[C@H](C)CN([C@H](C)CO)C(=O)c2cc(NC(=O)C3CCCCC3)ccc2O1`, the “activity change, negative = cytotoxicity” value is 26.6%. The result for `C[C@@H]1CCCCO[C@@H](CN(C)C(=O)Nc2cccc3ccccc23)[C@H](C)CN([C@@H](C)CO)C(=O)c2cc(NC(=O)C3CCCCC3)ccc2O1` reads -6.6%. `C[C@@H]1CCCCO[C@H](CN(C)C(=O)Nc2cccc3ccccc23)[C@@H](C)CN([C@H](C)CO)C(=O)c2cc(NC(=O)C3CCCCC3)ccc2O1`: the “activity change, negative = cytotoxicity” value is 18.3%. The result for `C[C@@H]1CCCCO[C@@H](CN(C)C(=O)Nc2cccc3ccccc23)[C@H](C)CN([C@H](C)CO)C(=O)c2cc(NC(=O)C3CCCCC3)ccc2O1` reads 2.79%; that for `Cc1ccc(NC(=O)N(C)C[C@@H]2OCCCC[C@H](C)Oc3ccc(NC(=O)C4CCCCC4)cc3C(=O)N([C@H](C)CO)C[C@@H]2C)cc1`, 8.53%.

In the case of `C[C@H](CO)N1C[C@H](C)[C@H](CN(C)C(=O)Nc2ccc(C(F)(F)F)cc2)OCCCC[C@H](C)Oc2ccc(NC(=O)CCC(F)(F)F)cc2C1=O`, the “activity change, negative = cytotoxicity” value was 27.6%. The result for `C[C@H](CO)N1C[C@H](C)[C@H](CN(C)C(=O)Nc2ccc(F)cc2)OCCCC[C@H](C)Oc2ccc(NC(=O)C3CCCC3)cc2C1=O` reads 6.05%; that for `C[C@H](CO)N1C[C@H](C)[C@H](CN(C)C(=O)Nc2ccc(F)cc2)OCCCC[C@H](C)Oc2ccc(NC(=O)C3CCC3)cc2C1=O`, 10.1%.

With `C[C@@H]1CCCCO[C@H](CN(C)C(=O)Nc2cccc3ccccc23)[C@@H](C)CN([C@@H](C)CO)C(=O)c2cc(NC(=O)C3CCCCC3)ccc2O1`, the “activity change, negative = cytotoxicity” value is 54.1%. With `COc1ccc(NC(=O)N(C)C[C@@H]2OCCCC[C@H](C)Oc3ccc(NC(=O)NC4CCCCC4)cc3C(=O)N([C@H](C)CO)C[C@@H]2C)cc1` the figure was 37.9%; with `C[C@H]1CCCCO[C@@H](CN(C)C(=O)Nc2cccc3ccccc23)[C@@H](C)CN([C@@H](C)CO)C(=O)c2cc(NC(=O)C3CCCCC3)ccc2O1`, 11.6%. The result for `CC(C)(C)c1ccc(-c2nc(-c3ccncc3)no2)cc1` reads -8.66%.

(Values after PubChem BioAssay AID743482 (Broad Institute, 2014).)
